Measured values taken from PubChem BioAssay.
The source made the active and inactive calls.

Legend:
[1] = binders of probe aFSTL3 on microarray, primary screen, stem cell growth factor project, biochemical, small-molecule microarray, fluorescence 635/667 (AID 1064); conditions: higher = more signal;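 also: measures binding of the biotinylated anti-FSTL3 antibody to printed compounds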
[2] = binders from COS7 lysate, DM2A8 probe, primary screen, torsin A project, cell lysate, small-molecule microarray, fluorescence 635/667 (AID 1065); conditions: higher = more signal, COS7 lysate expressing mutant human TOR1A
[3] = binders of probe aFGF2 on microarray, primary screen, stem cell growth factor project, biochemical, small-molecule microarray, fluorescence 635/667 (AID 1067); conditions: higher = more signal;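 also: measures binding of biotinylated aFGF2 protein to printed compounds on slides; z-score merges feature fluorescence and signal-to-noise across triplicate slides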
[4] = binders of probe aFGF10 on microarray, primary screen, stem cell growth factor project, biochemical, small-molecule microarray, fluorescence 635/667 (AID 1071); conditions: higher = more signal;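 also: score merges 667 nm spot intensity and signal to noise from triplicate slides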
[5] = molecular target: Neurogenic locus notch homolog protein 2 (Homo sapiens) (UniProt Q04721); assay: Notch2 binders on small-molecule microarrays, primary screen, biochemical, small-molecule microarray, 635 nm fluorescence, stem cell growth factors (AID 1073); conditions: Notch2 binding, higher = more signal
[6] = molecular target: Pro-neuregulin-1, membrane-bound isoform (Homo sapiens) (UniProt Q02297); assay: NRG1 binders on small-molecule microarrays, primary screen, psychiatric disease protein project, biochemical, small-molecule microarray, fluorescence 635/667 (AID 1075); conditions: NRG1 binding, 635 nm fluorescence, higher = more signal;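 also: score combines 667 nm spot fluorescence with signal to noise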
[7] = system: Neuregulin-1 EGF-like domain; assay: binders of neuregulin-1 EGF-like domain, primary screen, biochemical, small-molecule microarray, 635 nm fluorescence (AID 1081); conditions: small-molecule microarray binding, higher = more signal;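 also: binding of the protein to compounds printed on small-molecule microarray slides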
[8] = FRG1 promoter luciferase signal modulators, primary screen, FRG1 inhibition for FSHD, cell-based, C2C12 myotubes, firefly/Renilla luciferase, luminescence (AID 1084); conditions: higher = more signal, called active from +8 up or from −8 down
[9] = binders of probe aFST on microarray, primary screen, stem cell growth factor project, biochemical, small-molecule microarray, fluorescence 635/667 (AID 1086); conditions: higher = more signal;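 also: score merges 667 nm fluorescence with signal-to-noise of each printed compound spot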
[10] = binders of probe aHhip on microarray, primary screen, stem cell growth factor project, biochemical, small-molecule microarray, fluorescence 635/667 (AID 1087); conditions: higher = more signal;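 also: score merges spot fluorescence at 667nm with spot signal to noise ratio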

Chain of Pro-neuregulin-1, membrane-bound isoform (Homo sapiens) (Q02297 whole entry, looked up, the tested form may be a part, canonical isoform): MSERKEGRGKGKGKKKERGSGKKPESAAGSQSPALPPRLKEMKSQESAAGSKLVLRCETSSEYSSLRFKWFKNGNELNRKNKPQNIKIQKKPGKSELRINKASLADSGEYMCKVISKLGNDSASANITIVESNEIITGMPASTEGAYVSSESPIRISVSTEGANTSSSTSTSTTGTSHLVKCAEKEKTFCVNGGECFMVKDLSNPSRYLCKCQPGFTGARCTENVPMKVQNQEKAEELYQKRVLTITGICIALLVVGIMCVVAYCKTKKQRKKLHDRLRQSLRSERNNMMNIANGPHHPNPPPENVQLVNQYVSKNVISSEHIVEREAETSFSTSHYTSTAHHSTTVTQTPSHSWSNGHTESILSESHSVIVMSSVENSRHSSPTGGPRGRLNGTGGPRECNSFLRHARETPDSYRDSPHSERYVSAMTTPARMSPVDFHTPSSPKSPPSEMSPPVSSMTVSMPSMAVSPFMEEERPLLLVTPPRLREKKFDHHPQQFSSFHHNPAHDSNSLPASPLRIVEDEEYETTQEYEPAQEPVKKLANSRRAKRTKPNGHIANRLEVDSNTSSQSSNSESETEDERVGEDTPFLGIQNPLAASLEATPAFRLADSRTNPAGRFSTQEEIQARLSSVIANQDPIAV
Chain of Neurogenic locus notch homolog protein 2 (Homo sapiens) (Q04721 whole entry, looked up, canonical isoform): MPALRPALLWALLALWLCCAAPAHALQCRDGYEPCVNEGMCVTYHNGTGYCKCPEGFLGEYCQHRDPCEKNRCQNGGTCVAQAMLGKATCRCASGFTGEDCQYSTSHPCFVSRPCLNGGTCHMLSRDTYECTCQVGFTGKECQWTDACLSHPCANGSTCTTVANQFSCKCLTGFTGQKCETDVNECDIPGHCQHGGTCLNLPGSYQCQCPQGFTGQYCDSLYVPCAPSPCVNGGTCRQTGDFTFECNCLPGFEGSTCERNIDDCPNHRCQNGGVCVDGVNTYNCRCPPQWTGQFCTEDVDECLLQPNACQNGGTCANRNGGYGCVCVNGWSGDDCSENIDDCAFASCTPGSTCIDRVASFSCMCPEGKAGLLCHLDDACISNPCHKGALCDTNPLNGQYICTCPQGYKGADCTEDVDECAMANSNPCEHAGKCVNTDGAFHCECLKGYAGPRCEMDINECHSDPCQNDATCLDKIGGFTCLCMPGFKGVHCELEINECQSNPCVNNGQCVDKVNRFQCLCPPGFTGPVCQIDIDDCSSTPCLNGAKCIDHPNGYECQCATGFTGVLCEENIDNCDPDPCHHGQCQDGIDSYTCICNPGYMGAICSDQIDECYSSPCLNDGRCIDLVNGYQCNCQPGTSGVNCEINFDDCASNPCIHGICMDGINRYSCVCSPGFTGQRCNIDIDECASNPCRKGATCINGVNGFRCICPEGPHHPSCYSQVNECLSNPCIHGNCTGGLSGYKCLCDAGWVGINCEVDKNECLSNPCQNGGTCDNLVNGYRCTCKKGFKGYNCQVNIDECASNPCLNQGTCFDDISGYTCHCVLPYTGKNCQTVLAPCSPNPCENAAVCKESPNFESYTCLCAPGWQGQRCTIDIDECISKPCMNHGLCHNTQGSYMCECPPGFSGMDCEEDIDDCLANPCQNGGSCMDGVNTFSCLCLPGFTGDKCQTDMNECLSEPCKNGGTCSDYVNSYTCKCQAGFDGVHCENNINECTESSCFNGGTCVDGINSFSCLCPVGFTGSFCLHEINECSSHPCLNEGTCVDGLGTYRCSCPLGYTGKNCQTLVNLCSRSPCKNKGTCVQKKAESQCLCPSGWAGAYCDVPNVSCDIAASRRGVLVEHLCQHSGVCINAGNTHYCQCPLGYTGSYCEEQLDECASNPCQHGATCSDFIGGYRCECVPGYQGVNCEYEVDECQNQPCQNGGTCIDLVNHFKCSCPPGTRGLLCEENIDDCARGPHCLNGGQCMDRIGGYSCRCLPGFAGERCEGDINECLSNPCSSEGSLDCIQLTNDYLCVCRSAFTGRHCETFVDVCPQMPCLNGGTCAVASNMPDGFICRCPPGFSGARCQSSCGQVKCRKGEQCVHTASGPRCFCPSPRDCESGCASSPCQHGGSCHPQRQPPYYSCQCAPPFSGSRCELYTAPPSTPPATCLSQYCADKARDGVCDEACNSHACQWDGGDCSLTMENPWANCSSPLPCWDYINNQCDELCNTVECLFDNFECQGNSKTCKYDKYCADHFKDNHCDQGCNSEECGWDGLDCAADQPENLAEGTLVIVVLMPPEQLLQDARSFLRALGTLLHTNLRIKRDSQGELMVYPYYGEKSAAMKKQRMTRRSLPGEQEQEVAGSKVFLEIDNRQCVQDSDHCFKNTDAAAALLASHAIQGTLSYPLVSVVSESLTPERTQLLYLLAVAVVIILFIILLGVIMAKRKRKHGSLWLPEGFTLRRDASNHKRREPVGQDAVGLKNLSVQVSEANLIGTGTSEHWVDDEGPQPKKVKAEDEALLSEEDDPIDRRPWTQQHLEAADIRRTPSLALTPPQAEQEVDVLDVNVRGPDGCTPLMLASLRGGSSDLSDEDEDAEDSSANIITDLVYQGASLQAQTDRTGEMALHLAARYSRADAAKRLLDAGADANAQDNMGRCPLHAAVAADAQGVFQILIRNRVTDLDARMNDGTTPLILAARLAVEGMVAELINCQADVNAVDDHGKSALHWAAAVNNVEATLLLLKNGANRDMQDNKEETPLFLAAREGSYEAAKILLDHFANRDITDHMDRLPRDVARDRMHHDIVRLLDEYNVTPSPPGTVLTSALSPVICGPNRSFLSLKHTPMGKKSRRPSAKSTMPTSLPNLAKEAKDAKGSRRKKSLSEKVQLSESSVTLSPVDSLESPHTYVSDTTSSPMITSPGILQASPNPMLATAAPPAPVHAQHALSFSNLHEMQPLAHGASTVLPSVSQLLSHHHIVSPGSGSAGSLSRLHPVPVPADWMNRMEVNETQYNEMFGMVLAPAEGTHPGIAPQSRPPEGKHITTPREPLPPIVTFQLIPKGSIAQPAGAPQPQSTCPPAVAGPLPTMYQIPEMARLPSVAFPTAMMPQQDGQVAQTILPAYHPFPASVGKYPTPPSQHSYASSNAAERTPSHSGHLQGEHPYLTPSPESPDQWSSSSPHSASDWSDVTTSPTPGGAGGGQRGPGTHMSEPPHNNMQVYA

Compound | composite z-score [1] | composite z-score [2] | composite z-score [3] | composite z-score [4] | composite z-score [5] | composite z-score [6] | composite z-score [7] | z-score [8] | composite z-score [9] | composite z-score [10]
C=CCNC(=O)[C@H]1[C@@H]2C(=O)O[C@@H](c3ccccc3)[C@@H](c3ccccc3)N2[C@@H](c2ccc(O)cc2)[C@]12C(=O)Nc1ccc(C#CC3=CCCCC3)cc12 | -0.713 | 2.01 | -0.0449 | 0.447 | 0.706 | 0.0212 | 1.18 | -0.195 (inactive) | -0.166 | 0.199
[N-]=[N+]=NCc1ccccc1C[C@]1(C(=O)N2CCOCC2)N=C(c2ccc(OCCCO)cc2)O[C@H]1c1ccccc1CN=[N+]=[N-] | 0.998 | 2.14 | 0.285 | 0.88 | 1.42 | 2.09 | 1.26 | -2.03 (inactive) | 1.5 | 0.0623
[N-]=[N+]=NCc1ccccc1C[C@]1(C(=O)O)COC(c2ccc(OCCCO)cc2)=N1 | 0.895 | -0.167 | -0.0213 | -0.461 | -0.664 | 1.57 | 0.0238 | 0.277 (inactive) | 0.0273 | 0.2
O=c1cccc(-c2ccccc2C(F)(F)F)o1 | 0.912 | -0.0924 | 0.409 | -0.331 | -0.489 | -0.168 | 0.381 | 0.364 (inactive) | 0.862 | 0.173
CCCCC=C[C@@H](NC(=O)c1ccc(C(F)(F)F)cc1)c1ccccc1 | 0.385 | 0.0374 | -0.0583 | -0.0239 | -0.955 | 0.297 | -0.444 | 1.02 (inactive) | -0.392 | 0.449
CC(C)C(=C=CC[C@@H](O)c1ccccc1OCCO)C[C@@H](O)c1cc(Cl)cc(Cl)c1O | -0.667 | 1.84 | -0.076 | 0.961 | 1.16 | 1.48 | 1.19 | -1.95 (inactive) | 0.704 | -0.0296
CCC(CC)C(O)C1C=CC2C(=O)N(C)C(=O)C2N1N1CCCCC1 (stereo not given) | 0.104 | 0.816 | 0.121 | 0.837 | 1.31 | 1.83 | 1.23 | 0.855 (inactive) | 1.29 | 0.281
C=CC[C@@]12N=C(c3ccc(OCCCO)cc3)O[C@@H]1c1ccccc1N(Cc1ccccc1)C2=O | 1.16 | 1.43 | 0.302 | 0.524 | 0.552 | 1.44 | 1.31 | -3.36 (inactive) | 2.19 | 0.145
COCCCN1C(=O)[C@@]2(Cc3ccccc31)c1ccccc1C(=O)N(Cc1ccccc1OC)[C@H]2c1ccc(CO)cc1 | 0.303 | -0.457 | -0.122 | -0.279 | -0.228 | 0.731 | -0.944 | -0.193 (inactive) | 0.023 | -0.181
COC(=O)[C@@]1(Cc2ccc(OC)cc2)[C@H]2c3cc(C(=O)N4CCCC4)n(CCc4ccc(OC)c(Br)c4)c3C[C@H]2CN1C(=O)c1ccccc1 | 1.02 | -0.116 | 0.159 | 0.929 | 1.04 | 2.17 | 1.44 | 1.25 (inactive) | 0.546 | 0.21
C=CCOC(=O)[C@H]1[C@@H]2C(=O)O[C@@H](c3ccccc3)[C@@H](c3ccccc3)N2[C@@H](c2ccc(OCCOC(=O)[C@@H]3C[C@@H]4C(=O)N[C@@H](CC(C)C)C(=O)N4[C@@H]3c3ccc(O)cc3)cc2)[C@]12C(=O)Nc1ccc(I)cc12 | -0.185 | 0.246 | -0.158 | -0.0479 | 0.672 | 1.33 | 1.29 | -1.13 (inactive) | -0.0054 | 0.15
COc1ccc([Si](C)(C)[C@@H]2[C@@H](CCO)O[C@]3(C(=O)N(Cc4ccccc4)c4ccc(N5C(=O)c6ccccc6Oc6ccccc65)cc43)[C@H]2C)cc1 | -0.0276 | -0.662 | -0.0962 | 0.379 | -0.236 | 0.992 | 0.671 | 0.816 (inactive) | -0.089 | -0.284
O=C(NCC(F)(F)F)[C@@H]1c2ccccc2C(=O)N(CC23CC4CC(CC(C4)C2)C3)[C@H]1c1ccc(CO)cc1 | -0.473 | 0.371 | -0.0549 | 0.353 | 0.958 | 0.553 | 1.21 | -3.95 (inactive) | 0.195 | -0.0776
CC(C)C[C@H]1NC(=O)[C@H](Cc2ccccc2)NC(=O)[C@@]23C(=O)N[C@@H](Cc4ccccc4)C2[C@H](C)[C@@]2(C)O[C@H]2C3/C=C/C/C=C\CNC1=O (stereo not given in full) | -0.263 | 0.919 | -0.116 | 0.461 | 0.777 | 1.03 | 1.05 | 2.48 (inactive) | 0.089 | 0.0626
[N-]=[N+]=NCc1ccccc1[C@H]1OC(c2ccc(OCCCO)cc2)=N[C@@]1(Cc1ccccc1)C(=O)N1CCOCC1 | -0.212 | 0.768 | 0.0232 | 1.15 | 1.71 | 1.39 | 1.21 | -0.868 (inactive) | 1.8 | -0.166
C#CCN([C@H](/C=C/C1CC1)[C@@H](O)Cc1ccccc1)[C@@H](Cc1ccccc1)C(=O)OC | 0.262 | -0.134 | -0.121 | -0.363 | -0.807 | -0.458 | -0.706 | -1.67 (inactive) | -0.0804 | -0.123
C=CC(CO)NC(=O)OCC1c2ccccc2-c2ccccc21 (stereo not given) | -0.165 | 0.96 | -0.178 | 0.282 | 0.342 | 0.147 | 0.256 | -0.113 (inactive) | 0.0613 | -0.217

Compound | composite z-score [1] | composite z-score [2] | composite z-score [3] | composite z-score [4] | composite z-score [5] | composite z-score [6] | composite z-score [7] | z-score [8] | composite z-score [9] | composite z-score [10]
NCCCC[C@@H]1NC(=O)[C@H]2C[C@@H](C(=O)O)[C@@H](c3cccc(OCCO)c3)N2C1=O | 1.34 | 1.57 | 0.097 | 0.856 | 1.61 | 2.05 | 1.4 | 0.805 (inactive) | 2.16 | -0.0474
COc1ccc(CCNC(=O)[C@@]2(Sc3ccc(C)cc3)CC(=O)N(Cc3cc(C(F)(F)F)cc(C(F)(F)F)c3)[C@@H]2c2ccc(CO)cc2)cc1 | 0.575 | -0.748 | -0.188 | -0.498 | -1.79 | -0.854 | -0.637 | 0.522 (inactive) | -0.498 | 0.132
COC(=O)[C@@]1(Cc2ccccc2CN=[N+]=[N-])COC(c2ccc(OCCCO)cc2)=N1 | 1.28 | -1.34 | -0.245 | -0.565 | -1.79 | 0.305 | 0.62 | -0.988 (inactive) | -0.575 | -0.137
CC(C)[Si](C#CCCCC#N)(O[C@H](c1ccccc1)c1cn([C@H](C)c2ccccc2)nn1)C(C)C | -0.207 | 0.268 | -0.0538 | 0.505 | 0.792 | 0.816 | 0.726 | -2.24 (inactive) | 0.612 | -0.214
O=C1N(Cc2ccccc2)c2ccccc2[C@H]2OC(c3ccc(OCCCO)cc3)=N[C@@]12Cc1ccccc1 | 0.85 | 0.205 | 0.202 | 0.862 | 0.45 | 0.924 | 1.3 | -1.69 (inactive) | 1.03 | 0.115
COc1ccccc1CN1C(=O)c2ccccc2[C@](Cc2ccccc2I)(C(=O)NCCCN(C)C)[C@@H]1c1ccc(CO)cc1 | -0.967 | -0.501 | -0.116 | 0.483 | 0.452 | 0.683 | 1.19 | -3.16 (inactive) | -0.0929 | -0.37
COCCOC(=O)N1C(=O)[C@@]2(c3cc(C#CCCO)ccc31)[C@H](C(=O)N1CCN(c3ncccn3)CC1)[C@H]1C(=O)O[C@H](c3ccccc3)[C@H](c3ccccc3)N1[C@@H]2c1ccc(O)cc1 | -0.782 | 0.219 | 0.0243 | 0.534 | 0.376 | 0.926 | 1.24 | -1.3 (inactive) | -0.3 | -0.367
COCCOC(=O)N1C(=O)[C@@]2(c3cc(C#CCC(C(=O)OC)C(=O)OC)ccc31)[C@H](C(N)=O)[C@H]1C(=O)O[C@H](c3ccccc3)[C@H](c3ccccc3)N1[C@@H]2c1ccc(OCCO)cc1 | -0.231 | 0.787 | 0.0001 | 0.906 | 1.34 | 1.19 | 1.23 | 0.789 (inactive) | 0.111 | -0.249
COc1ccc(C(O)C2C=CC3C(=O)N(C)C(=O)C3N2Nc2ccc([N+](=O)[O-])cc2[N+](=O)[O-])cc1OCc1ccccc1 (stereo not given) | -0.0125 | 0.216 | 0.258 | 0.975 | 1.6 | 0.875 | 1.27 | 0.37 (inactive) | 1.04 | -0.0296
CC(C)C[C@H]1NC(=O)[C@@]23C(=O)N[C@@H](Cc4ccccc4)C2[C@H](C)[C@@]2(C)O[C@H]2C3/C=C/C/C=C\CNC(=O)[C@@H]2CCCN2C1=O (stereo not given in full) | -0.504 | -0.39 | -0.078 | 0.774 | 0.303 | 0.912 | 0.665 | 0.31 (inactive) | 0.52 | -0.0645
COc1ccc([Si](C)(C)[C@H]2[C@H](CCn3cc([C@H](O)c4ccccc4)nn3)O[C@@]3(C(=O)N(c4ccccc4)c4ccccc43)[C@@H]2C)cc1 | -0.0662 | -0.125 | -0.137 | 0.0529 | -0.0554 | 0.44 | 0.248 | -0.805 (inactive) | -0.0512 | -0.236
CC(C)CNC(=O)[C@@H]1c2ccccc2C(=O)N(Cc2ccccc2Cl)[C@H]1c1ccc(CO)cc1 | 0.29 | 0.0116 | -0.129 | -0.833 | -0.595 | -1.27 | 0.252 | -1.38 (inactive) | -0.295 | -0.236
C=C(CCCC)/C(=C/C[C@H](OC(C)=O)c1cccc(OCCO)c1)c1cc(C(=O)OC)ccc1OC | 0.0336 | -0.325 | -0.0852 | -0.0418 | -0.393 | -0.578 | 0.131 | -0.502 (inactive) | -0.221 | -0.201
CC1CC/C=C\[C@H]2OC34C=CCN(CCN5CCOCC5)C(=O)[C@H]3N(CCCCCCO)C(=O)[C@@H]4C2C(=O)O1 (stereo not given in full) | -0.0847 | -0.686 | -0.129 | -0.445 | -0.894 | -0.539 | 1.44 | 0.647 (inactive) | -0.493 | -0.171
COCCCNC(=O)[C@@]1(Sc2ccc(C)cc2)CC(=O)N(C2CCCCC2)[C@@H]1c1ccc(CO)cc1I | -0.364 | 0.657 | 0.0442 | 0.655 | 1.02 | 1.56 | 1.26 | -3.63 (inactive) | 0.505 | 0.176
NC(=O)NCC#Cc1ccc2c(c1)[C@]1(C(=O)N2)[C@H](C(=O)Nc2nc3ccccc3s2)[C@H]2C(=O)O[C@H](c3ccccc3)[C@H](c3ccccc3)N2[C@@H]1c1ccc(OCCO)cc1 | 0.155 | -0.164 | 0.0526 | 0.331 | 0.614 | -0.029 | -0.895 | 2.13 (inactive) | 0.99 | -0.347
